From publication PMC7819943, “Rice protein-binding microarrays: a tool to detect cis-acting elements near promoter regions in rice”
Whole data set: some 39,000 sequences, median “fluorescence intensity (a.u.)” near 4,300, cut for the highest 2% near 39,000. For the sample, the highest values were picked, then their nearest neighbours and some sequences at random.

biological target: T1, OsSMF1 (Oryza sativa, UniProt Q6ZLB0 1-436); experiment: protein-binding microarray (RPBM); PBS, 2% BSA, 51.3 ng/ul salmon testes DNA, 50 uM zinc acetate, 200 nM TF, 25 C, 1 h; high values mean tight binding; conditions: protein: recombinant; tags: N-terminal polyhistidine and DsRed monomer fusion (pET32a); chain copies: 2; label: CyDye5-dUTP incorporated in the synthesized complementary strand; 3' TTTTT single-stranded linker to array surface; dsDNA, one strand shown
T1 sequence: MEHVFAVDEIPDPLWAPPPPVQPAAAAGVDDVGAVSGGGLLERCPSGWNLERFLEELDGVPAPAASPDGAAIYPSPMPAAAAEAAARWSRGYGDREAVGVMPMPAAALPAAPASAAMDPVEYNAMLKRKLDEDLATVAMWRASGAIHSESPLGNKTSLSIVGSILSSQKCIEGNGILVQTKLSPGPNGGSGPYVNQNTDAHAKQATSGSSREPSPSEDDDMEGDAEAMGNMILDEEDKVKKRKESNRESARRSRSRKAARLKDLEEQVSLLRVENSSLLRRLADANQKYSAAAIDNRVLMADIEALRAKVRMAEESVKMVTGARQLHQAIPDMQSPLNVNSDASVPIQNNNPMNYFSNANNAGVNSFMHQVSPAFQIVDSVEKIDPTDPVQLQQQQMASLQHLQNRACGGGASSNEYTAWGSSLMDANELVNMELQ
Method in brief: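 Ni–NTA purification followed expression in E. coli BL21-CodonPlus of transcription factors fused N-terminally to a polyhistidine tag and DsRed. At 200 nM in PBS with 2% BSA, salmon testes DNA and 50 µM zinc acetate, the protein was incubated for 1 h at 25 °C with a custom Agilent array that had been primer-extended with Cy5-dUTP and blocked with 2% BSA. After washing, the array was read on an Axon 4000B scanner. The binding signal is per-feature fluorescence intensity in arbitrary units.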

Sequence	binding signal
GCGGTAGCCAAGCCTGCCACGTCAGCTCTCGCGCAACGTCCGGAGTCACCTAGTGCAG	34600 fluorescence intensity (a.u.)
CGAAAATGATCTGACACTTATTCGAAAGCAACGTCACAAGCGGAGTCACCTAGTGCAG	4300 fluorescence intensity (a.u.)
TCTCCTCTCGCTCTCGCCATCTCGCCGCCGGCCTCCTCCACGGAGTCACCTAGTGCAG	3240 fluorescence intensity (a.u.)
AATCAATACAAAGTCTGAAAGCCATTATGGTGGCAGTAATCGGAGTCACCTAGTGCAG	61300 fluorescence intensity (a.u.)
TGTTCATCCAAGGAGATTATCAGGTTGTTTGTATATATAACGGAGTCACCTAGTGCAG	26400 fluorescence intensity (a.u.)
TCGCCCGCACGTGGCCCTCCTCTCCTCCCTCCCACCTCGTCGGAGTCACCTAGTGCAG	3380 fluorescence intensity (a.u.)
ATAAAATTGCCACATAAGCACCACGTCAATGCTATGTGGGCGGAGTCACCTAGTGCAG	29700 fluorescence intensity (a.u.)
CTTTTGCTCACATGGCGTGCCACCGTGGCGTGCCCGCATGCGGAGTCACCTAGTGCAG	16200 fluorescence intensity (a.u.)
ATATGGCATACATGAGAATTTAGAGAATTTACCATCAAATCGGAGTCACCTAGTGCAG	45500 fluorescence intensity (a.u.)
CCTCCATCTATGTCCTGCTGTCCAACATCTACGCGGATGCCGGAGTCACCTAGTGCAG	3820 fluorescence intensity (a.u.)
CAGAAGGATATATGTTTTATAATTTATTCAAATACTAGATCGGAGTCACCTAGTGCAG	41400 fluorescence intensity (a.u.)
GCCTTCCGTTCCGCTCCTCTACCGCCGCGTCAAGATTCCCCGGAGTCACCTAGTGCAG	4950 fluorescence intensity (a.u.)
ATATAGCATGTCAAGATATTTGGGTGATATGTACTATGTACGGAGTCACCTAGTGCAG	4580 fluorescence intensity (a.u.)
TCCTCCAGATGTTACAGTCTCCGAATTTCAGTGATGTCACCGGAGTCACCTAGTGCAG	11800 fluorescence intensity (a.u.)
AATCAATCCATTAATATTTAACATGATCAGGCATTAGTCGCGGAGTCACCTAGTGCAG	3580 fluorescence intensity (a.u.)
GTCACCGAAGGCGATTAAGGGACAAGCTATAGCTGATTTTCGGAGTCACCTAGTGCAG	46100 fluorescence intensity (a.u.)
TGAGGGCCGCCACGTCCTCATGGCCTCCGCCCCATCGGAGCGGAGTCACCTAGTGCAG	7660 fluorescence intensity (a.u.)
AGTACTGGATGTGACACATCCTGGTACTACGAATCTGAACCGGAGTCACCTAGTGCAG	3910 fluorescence intensity (a.u.)
ACATTTATTGCATCATTACATTCTGAAGTAATTTCAACATCGGAGTCACCTAGTGCAG	3470 fluorescence intensity (a.u.)
TGCCAATGTTCCAATTGGTGTTGTCATCTTTGGGTTACCACGGAGTCACCTAGTGCAG	14100 fluorescence intensity (a.u.)
CTTCTTTCCCGCACGCGCGGCTCGCGCATGCATGCACGATCGGAGTCACCTAGTGCAG	15000 fluorescence intensity (a.u.)
TGGGAGAGGGTAGTAGGTGGGCCGAGGTACACACGTGGGGCGGAGTCACCTAGTGCAG	5560 fluorescence intensity (a.u.)
CCAAACCCCACGCACGCCGCGTCGCCGCCTCCTCCTCTCCCGGAGTCACCTAGTGCAG	3670 fluorescence intensity (a.u.)
GAGATGGGAGGAGAGCTAGCTAGCCGCCGAGGCTGAGCTCCGGAGTCACCTAGTGCAG	40600 fluorescence intensity (a.u.)
